{
  "source": "paper PMC5540273",
  "about": "(PLoS ONE, 2017);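 note: KINOMEscan kinase panel screen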",
  "data": [
    {"test_system": "CLK2", "settings": "concentration: 1 μM, replicates: in singlicate; n = 1", "units": {"%Inh": "%"}, "values": [
      {"molecule": "O=C(Nc1cccc(-c2nn3ccccc3c2-c2ccnc(Nc3cccc(F)c3)n2)c1)c1c(F)ccc(F)c1Cl", "note": "[GSK357952]", "%Inh": 0},
      {"molecule": "O=C(Nc1ccccc1F)NC1CCN(c2ccnc(Nc3ccc(F)cc3)n2)CC1", "note": "[GSK1379800]", "%Inh": 0},
      {"molecule": "CSc1cccc2c(-c3ccncn3)c(-c3ccc(F)cc3)nn12", "note": "[GW514786]", "%Inh": 0},
      {"molecule": "COc1ccc(-c2coc3ccc(-c4nnc(SCc5ccc(OC)c(C(F)(F)F)c5)o4)cc23)cc1", "%Inh": 1}
    ]},
    {"test_system": "CLK3", "settings": "concentration: 1 μM, replicates: in singlicate; n = 1", "units": {"%Inh": "%"}, "values": [
      {"molecule": "CN(C)S(=O)(=O)c1cc(-c2ccc3nccc(-c4cccc(S(N)(=O)=O)c4)c3c2)cnc1N", "note": "[GSK1669921]", "%Inh": 21},
      {"molecule": "CCS(=O)(=O)c1ccc(OC)c(Nc2nccc(-c3c(-c4cccc(NC(=O)c5c(F)cccc5F)c4)nn4ncccc34)n2)c1", "note": "[GSK326180]", "%Inh": 9},
      {"molecule": "COc1cc(Nc2nccc(N3CCC(NC(=O)c4cc5ccccc5s4)C3)n2)cc(OC)c1OC", "note": "(centres unmarked) [GSK1379760]", "%Inh": 0},
      {"molecule": "Cc1ccc(F)c(C(=O)Nc2cccc(-c3nn4ccccc4c3-c3ccnc(Nc4cccc(F)c4)n3)c2)c1F", "note": "[GSK361061]", "%Inh": 0},
      {"molecule": "Clc1ccc(-c2nn3ncccc3c2-c2ccnc(Nc3ccc4c(c3)OCCO4)n2)cc1", "note": "[GW829116]", "%Inh": 0},
      {"molecule": "CCCCc1nn2ncccc2c1-c1ccnc(Nc2ccc(N3CCN(C)CC3)cc2)n1", "note": "[GW684941]", "%Inh": 0},
      {"molecule": "CCn1c(-c2nonc2N)nc2c(C#CC(C)(C)O)ncc(OCCCCN)c21.O=C(O)C(F)(F)F.O=C(O)C(F)(F)F", "note": "[GSK507274]", "%Inh": 11}
    ]}
  ]
}
